Source: PubChem
Sampled rows, rich in hits. Any-hit rate of the full collection: about 4.9%.
HSF1 inhib: HSF1 inhibition. NIH3T3-HGL HSE-luciferase, MG132-induced, luminescence 8 h; hits give low values. activity change, negative = inhibition, % at 7.5 µM (by protocol). hit rate 0.77% among 300,000;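 active = more than half of replicate wells show activity change below -50%, luminescence cut by over half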;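 note: luciferase reports HSF-1 transcriptional activity via heat shock element; 0% = median of DMSO wells and -100% = zero luminescence signal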
Platelet DG rel: modulates dense granule release in human platelets; human platelet-rich plasma, SFLLRN dense granule ATP release, luminescence; inhibition, %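 (compounds screened at 7.5 µM in platelet-rich plasma)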; hit rate 0.22% among 300,000; AID 1663;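 active = mean replicate score, as percent of positive control, at or above 50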
HSP90 inh: blocks HSP90-mediated luciferase refolding in reticulocyte lysate; Rabbit reticulocyte lysate, luciferase refolding luminescence, 3 h; inhibition, % at 5.6 µM; hit rate 0.91% among 290,000;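 active = inhibition above the screen-wide mean plus 3 SD, computed separately per campaign, cut at about 16% in these data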;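 note: 0% = DMSO wells and 100% = 60 µM geldanamycin wells; inhibitors lower the luminescence because luciferase stays unfolded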
dFosB activator: activators of mouse delta FosB homodimer | P13346 | purified delta FosB, TAMRA-CDK5 oligo fluorescence polarization; percent of positive-control signal above neutral wells | activation, % at 25 µM | hit rate 0.99% among 340,000;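 active = mean activation above about 17%, with every replicate also reaching it, limit read from the data, passing the limit was not always enough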
Target sequence (P13346 whole entry, looked up): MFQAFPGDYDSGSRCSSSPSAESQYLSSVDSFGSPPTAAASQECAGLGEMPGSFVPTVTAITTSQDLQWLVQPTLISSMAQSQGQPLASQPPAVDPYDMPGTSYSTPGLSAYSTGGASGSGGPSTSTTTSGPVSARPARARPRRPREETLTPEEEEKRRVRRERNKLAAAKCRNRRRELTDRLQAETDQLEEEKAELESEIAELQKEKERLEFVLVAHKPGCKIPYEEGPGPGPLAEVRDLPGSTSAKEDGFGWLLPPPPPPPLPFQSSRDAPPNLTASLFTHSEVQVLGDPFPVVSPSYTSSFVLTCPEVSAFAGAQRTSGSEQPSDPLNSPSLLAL
HSF1 activator: increases HSF-1 driven luciferase reporter signal; hit rate 1.7% among 300,000; NIH3T3-HGL HSF-1 luciferase reporter, MG132, 8 h; 100% = twice DMSO control signal; activation, % at 9 µM;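 active = mean replicate activation of at least 50% with a set share of replicates each reaching 50%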;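 note: 0% = median of the neutral control wells and 100% = twice that signal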
MPTP block: permeability transition pore inhibition; isolated mouse mitochondria, Ca2+ swelling absorbance, 30 min; inhibition, % at 10 µM; hit rate 1.4% among 360,000;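 active = inhibition of 50% or more, scaled per plate between neutral and stimulator controls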;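 note: 0% = DMSO wells given calcium and 100% = 1 mM EGTA wells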
The depositor's hits bear a star; / = no result shown.

SMILES	HSF1 inhib	Platelet DG rel	HSP90 inh	dFosB activator	HSF1 activator	MPTP block
CCN(CC)S(=O)(=O)c1ccc(/C=C/C(=O)Nc2cccc(F)c2)cc1	40	0	-7	-2	67*	40
CC(/C=C1\SC(=S)N(CCC(=O)Nc2ccc(O)cc2)C1=O)=C\c1ccccc1	3	-4	3	23*	35	0
OCCN(Cc1ccccc1)Cc1ccccc1Cl	3	-9	-3	-7	13	-1
CC(=O)c1ccc(OCc2cc(C(=O)N(C)C(C)c3ccon3)no2)cc1 (stereo not given)	-2	-9	-4	-3	-12	0
CC(C)CC(=O)Nc1cccc(NC(=O)c2ccccc2Cl)c1	2	92*	-3	-3	5	1
COc1ccc(OC)c(NC(=O)COc2cc(O)c3c(c2)OC(C)(C)CC3=O)c1	/	/	/	/	/	0
COc1ccc(S(=O)(=O)N(C)CC(=O)N2CCC(C(N)=O)CC2)cc1Cl	25	0	3	2	66*	1
CNc1cncc(-c2cccc(NS(C)(=O)=O)c2)n1	/	/	/	/	/	-1
O=C(Nc1ccc(S(=O)(=O)N2CCCCCC2)cc1)c1[nH]ncc1[N+](=O)[O-]	89	-3	0	-2	107*	1
O=C(/C=C/c1ccccc1[N+](=O)[O-])c1ccccc1Br	43	-1	6	-11	65*	-2
CCS(=O)(=O)C(=C1NCCO1)S(=O)(=O)CC	10	0	-2	-2	52*	-2
COc1ccc(C(=O)C2CCCN(S(=O)(=O)c3ccccc3F)C2)c(C)c1 (stereo not given)	-77*	-7	1	-9	-84	-1
O=C(NCCn1cccn1)C1CCC(=O)N(CCc2cccc(F)c2)C1 (stereo not given)	18	-1	-5	4	51*	1
Cc1ccc(O)c(-c2cc(-c3ccccc3C)[nH]n2)c1	123	-1	-6	-9	162*	3
Cc1ccc(-n2ncc3c2CC(C)(C)CC3NC(=O)CCc2cccnc2)cc1 (stereo not given)	-2	6	-3	-2	6	0
CC(=O)c1ccc(N2CCN(C(=S)Nc3cccc(F)c3)CC2)cc1	-4	-1	-2	-3	4	0
COc1ccc(-c2nsc3c(N4CCN(S(=O)(=O)c5ccccc5F)CC4)ncnc23)cc1	-1	-11	-2	-4	16	2
Cc1cc(C)cc(Nc2ncc3c(n2)CC(c2ccco2)CC3=O)c1 (stereo not given)	1	1	1	-15	0	-1
O=C(/C=C/c1ccco1)Nc1ccc(N2CCCC2)cc1	33	4	-3	41*	64*	0
CC(C)(C)c1cc(C(=O)N/N=C/c2ccc(-c3ccccc3[N+](=O)[O-])o2)n[nH]1	9	1	13	-6	4	-2
COCCn1c(SCC(=O)NC2CCCCC2)nc2c(c1=O)SCC2	23	-1	4	-5	58*	0
Cc1ccc(COc2ccc(C)nc2[N+](=O)[O-])cc1	30	-5	13	-11	75*	2
O=C(O)c1ccc(-n2c(O)c(C=C3N=c4ccccc4=N3)sc2=S)cc1	16	6	-2	-1	23	8
O=C(COC(=O)c1cncc(Br)c1)NCc1ccccc1	14	-1	-3	-2	53*	2
C(=N\Nc1nc2ccccc2[nH]1)/c1cccs1	99	/	-4	3	113*	-3
SMILES	HSF1 inhib	Platelet DG rel	HSP90 inh	dFosB activator	HSF1 activator	MPTP block
C/C=C/c1ccc2c(c1)O[C@H](CN(C)CC1CCOCC1)[C@@H](C)CN([C@H](C)CO)S2(=O)=O	/	/	/	/	/	-1
CNc1nc(NCCOc2ccccc2Cl)c2sccc2n1	/	/	/	/	/	1
COc1cc(-c2c(C#N)c(N)nc(SCc3ccncc3)c2C#N)cc(OC)c1OC	-6	5	2	-3	-16	-1
O=C(NCc1ccccc1Cl)C1CCN(S(=O)(=O)N2CCCC2)CC1	-69*	5	1	1	-75	-1
Cc1nnc(N/N=C/c2ccc(Br)cc2)n1N	40	2	0	9	52*	3
O=C(COC(=O)c1ccccc1Nc1ccc(SC(F)F)cc1)NC1CC1	53	0	-6	1	79*	26
COCC(C)NC(=O)c1noc2c1CCc1cc(OC)ccc1-2 (stereo not given)	49	6	3	-5	71*	-1
O=C1c2ccccc2C(=O)N1CCCCSc1nnnn1-c1ccccc1	19	-2	-1	0	53*	-1
